# Results reported in the supplement of paper PMC10849652.
# Of roughly 7,900 targets only a part is listed; those with a hit were picked by preference. About 0.6% of all pairs of compound and target were hits. A number with no mark means an inactive call.
# Assays:
# Assay in all cases: log2 fold change, soluble protein after heating vs DMSO (PISA); higher = thermal stabilisation; K562 cells, 10 uM, 30 min; active = over 0.2 and 3.5 SD of the protein, either way, in both replicates (recomputed)
# [1] = compound: CC1=C(C=C(C=C1)NC(=O)C2=CC(=CC=C2)C(C)(C)C#N)NC3=CC4=C(C=C3)N=CN(C4=O)C
# How it was run: (§1)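 K562 cells at 2×10^6 cells/mL were exposed to 10 μM compound for 30 min, then aliquots were heated for 3 min across 48°C-58°C, pooled, and extracted in PBS containing 0.5% NP-40 at 4°C. The supernatant after 21,000xg for 90 min was taken as soluble protein and measured by TMTpro 16plex LC-MS/MS with channel sums equalised. Thermal stability is reported relative to control samples, with values from duplicates. Fold changes are given on a log2 scale.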
# [2] = compound: CC1=C(C=C(C=C1)NC(=O)C2=CC(=CC=C2)N(C)C)NC(=O)C3=CC=C(C=C3)O
# How it was run: as §1
# [3] = compound: CC1=CC=C(C=C1)SC2=C3C=C(SC3=CN=C2)C(=O)N
# How it was run: as §1
# [4] = compound: CC1=NC(=CC=C1)C2=C(N=C(N2)C(C)(C)C)C3=CC4=NC=CN=C4C=C3
# How it was run: as §1
# Nexturastat A = compound: CCCCN(Cc1ccc(C(=O)NO)cc1)C(=O)Nc1ccccc1 [Nexturastat A]
# How it was run: as §1
# vemurafenib = compound: CCCS(=O)(=O)Nc1ccc(F)c(C(=O)c2c[nH]c3ncc(-c4ccc(Cl)cc4)cc23)c1F [vemurafenib]
# How it was run: as §1
# [5] = compound: CCCS(=O)(=O)Nc1ccc(F)c(C(=O)c2c[nH]c3ncc(Cl)cc23)c1F
# How it was run: as §1
# [6] = compound: CCCc1cc(C)[nH]c(=O)c1CNC(=O)c1cc(-c2ccnc(N3CCN(C)CC3)c2)cc2c1cnn2C(C)C
# How it was run: as §1
# givinostat = compound: CCN(CC)Cc1ccc2cc(COC(=O)Nc3ccc(C(=O)NO)cc3)ccc2c1 [givinostat]
# How it was run: as §1
# barasertib = compound: CCN(CCCOc1ccc2c(Nc3cc(CC(=O)Nc4cccc(F)c4)[nH]n3)ncnc2c1)CCOP(=O)(O)O [barasertib]
# How it was run: as §1
# UniProt P18754, sequence (P18754 whole entry, looked up): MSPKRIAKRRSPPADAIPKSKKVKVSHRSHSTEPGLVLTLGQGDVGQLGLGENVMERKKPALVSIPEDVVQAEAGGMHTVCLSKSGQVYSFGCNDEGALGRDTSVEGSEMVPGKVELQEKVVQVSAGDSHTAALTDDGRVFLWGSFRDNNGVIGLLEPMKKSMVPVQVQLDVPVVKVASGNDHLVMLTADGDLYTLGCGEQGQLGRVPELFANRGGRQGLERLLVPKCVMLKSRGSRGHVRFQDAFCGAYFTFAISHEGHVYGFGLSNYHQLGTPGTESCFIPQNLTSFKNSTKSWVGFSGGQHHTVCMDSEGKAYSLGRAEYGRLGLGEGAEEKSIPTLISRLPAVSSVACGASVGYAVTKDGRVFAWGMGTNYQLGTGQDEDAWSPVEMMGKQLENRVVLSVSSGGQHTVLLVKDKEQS
# UniProt Q9UKM9, sequence (Q9UKM9 whole entry, looked up): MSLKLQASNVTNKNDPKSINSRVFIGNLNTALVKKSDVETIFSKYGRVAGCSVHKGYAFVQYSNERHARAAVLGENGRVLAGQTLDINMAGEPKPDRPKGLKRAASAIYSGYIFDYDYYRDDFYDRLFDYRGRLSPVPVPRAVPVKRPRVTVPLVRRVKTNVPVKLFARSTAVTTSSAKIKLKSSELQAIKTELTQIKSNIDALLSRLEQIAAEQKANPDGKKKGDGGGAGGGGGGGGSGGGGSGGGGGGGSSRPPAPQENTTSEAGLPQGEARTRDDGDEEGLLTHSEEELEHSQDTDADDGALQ
# UniProt Q5RL73, sequence (Q5RL73 whole entry, looked up): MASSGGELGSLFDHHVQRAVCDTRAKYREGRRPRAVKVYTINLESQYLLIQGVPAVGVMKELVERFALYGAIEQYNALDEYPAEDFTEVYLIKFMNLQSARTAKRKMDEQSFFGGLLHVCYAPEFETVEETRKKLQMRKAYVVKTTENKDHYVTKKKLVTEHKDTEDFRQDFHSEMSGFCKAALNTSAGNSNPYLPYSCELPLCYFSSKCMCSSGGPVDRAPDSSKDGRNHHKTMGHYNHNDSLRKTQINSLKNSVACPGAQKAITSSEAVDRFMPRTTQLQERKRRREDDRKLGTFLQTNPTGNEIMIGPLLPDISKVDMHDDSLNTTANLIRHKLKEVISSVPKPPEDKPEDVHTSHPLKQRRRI
# UniProt Q96EV2, sequence (Q96EV2 whole entry, looked up): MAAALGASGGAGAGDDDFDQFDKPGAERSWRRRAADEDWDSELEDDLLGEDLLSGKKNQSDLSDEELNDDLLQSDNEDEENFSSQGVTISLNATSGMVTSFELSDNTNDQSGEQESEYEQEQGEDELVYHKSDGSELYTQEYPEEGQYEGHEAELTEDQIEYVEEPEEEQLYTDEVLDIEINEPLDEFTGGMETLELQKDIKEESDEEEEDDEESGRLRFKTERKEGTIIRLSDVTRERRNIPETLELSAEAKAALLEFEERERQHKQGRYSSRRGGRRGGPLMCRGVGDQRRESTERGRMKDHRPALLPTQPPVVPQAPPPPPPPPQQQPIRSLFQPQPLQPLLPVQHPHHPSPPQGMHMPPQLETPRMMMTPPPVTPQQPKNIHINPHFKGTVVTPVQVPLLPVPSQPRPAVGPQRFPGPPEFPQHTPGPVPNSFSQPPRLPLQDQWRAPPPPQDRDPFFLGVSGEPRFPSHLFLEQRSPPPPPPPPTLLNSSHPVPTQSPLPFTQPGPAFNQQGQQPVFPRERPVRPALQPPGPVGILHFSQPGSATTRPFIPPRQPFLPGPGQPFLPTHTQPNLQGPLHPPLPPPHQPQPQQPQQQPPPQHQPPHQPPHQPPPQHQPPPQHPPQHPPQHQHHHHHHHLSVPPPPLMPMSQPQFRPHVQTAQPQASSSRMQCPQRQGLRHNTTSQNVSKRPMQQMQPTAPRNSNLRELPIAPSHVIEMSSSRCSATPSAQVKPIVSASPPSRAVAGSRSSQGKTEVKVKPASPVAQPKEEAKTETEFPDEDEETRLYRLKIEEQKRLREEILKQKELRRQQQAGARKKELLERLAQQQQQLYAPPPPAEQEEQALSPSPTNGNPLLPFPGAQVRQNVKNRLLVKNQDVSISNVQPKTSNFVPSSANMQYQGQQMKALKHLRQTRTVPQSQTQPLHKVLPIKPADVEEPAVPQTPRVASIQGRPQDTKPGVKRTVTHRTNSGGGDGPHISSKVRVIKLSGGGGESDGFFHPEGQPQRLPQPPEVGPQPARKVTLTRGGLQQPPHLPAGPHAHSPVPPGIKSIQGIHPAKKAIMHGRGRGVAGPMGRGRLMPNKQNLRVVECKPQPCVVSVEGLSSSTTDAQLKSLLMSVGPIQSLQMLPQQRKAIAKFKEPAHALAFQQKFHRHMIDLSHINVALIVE
# UniProt Q5T8P6, sequence (Q5T8P6 whole entry, looked up): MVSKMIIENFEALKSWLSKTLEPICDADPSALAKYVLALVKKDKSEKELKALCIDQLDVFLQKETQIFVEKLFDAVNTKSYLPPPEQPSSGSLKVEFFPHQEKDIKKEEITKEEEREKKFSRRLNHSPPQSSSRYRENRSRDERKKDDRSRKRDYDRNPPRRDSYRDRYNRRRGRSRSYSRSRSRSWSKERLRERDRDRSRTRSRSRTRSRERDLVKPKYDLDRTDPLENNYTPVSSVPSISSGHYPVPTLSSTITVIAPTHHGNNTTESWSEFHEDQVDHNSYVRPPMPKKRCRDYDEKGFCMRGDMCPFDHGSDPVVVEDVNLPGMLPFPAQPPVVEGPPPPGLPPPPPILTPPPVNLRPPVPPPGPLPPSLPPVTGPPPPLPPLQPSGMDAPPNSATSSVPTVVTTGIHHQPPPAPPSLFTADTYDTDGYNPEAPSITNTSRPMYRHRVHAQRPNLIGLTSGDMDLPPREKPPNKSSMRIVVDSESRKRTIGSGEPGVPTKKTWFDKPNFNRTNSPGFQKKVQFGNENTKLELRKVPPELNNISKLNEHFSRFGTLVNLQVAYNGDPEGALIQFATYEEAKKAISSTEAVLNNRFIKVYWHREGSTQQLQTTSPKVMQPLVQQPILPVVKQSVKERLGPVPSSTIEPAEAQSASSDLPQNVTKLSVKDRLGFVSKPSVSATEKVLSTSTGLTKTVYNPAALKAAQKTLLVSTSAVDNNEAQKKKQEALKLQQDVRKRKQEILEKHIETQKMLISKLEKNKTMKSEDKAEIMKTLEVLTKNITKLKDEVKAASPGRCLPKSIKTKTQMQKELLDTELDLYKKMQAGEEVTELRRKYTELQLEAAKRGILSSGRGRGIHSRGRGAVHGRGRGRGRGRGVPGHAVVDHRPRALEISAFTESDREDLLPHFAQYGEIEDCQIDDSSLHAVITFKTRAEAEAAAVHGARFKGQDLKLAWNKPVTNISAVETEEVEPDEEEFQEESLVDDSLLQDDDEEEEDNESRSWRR
# UniProt Q14151, sequence (Q14151 whole entry, looked up): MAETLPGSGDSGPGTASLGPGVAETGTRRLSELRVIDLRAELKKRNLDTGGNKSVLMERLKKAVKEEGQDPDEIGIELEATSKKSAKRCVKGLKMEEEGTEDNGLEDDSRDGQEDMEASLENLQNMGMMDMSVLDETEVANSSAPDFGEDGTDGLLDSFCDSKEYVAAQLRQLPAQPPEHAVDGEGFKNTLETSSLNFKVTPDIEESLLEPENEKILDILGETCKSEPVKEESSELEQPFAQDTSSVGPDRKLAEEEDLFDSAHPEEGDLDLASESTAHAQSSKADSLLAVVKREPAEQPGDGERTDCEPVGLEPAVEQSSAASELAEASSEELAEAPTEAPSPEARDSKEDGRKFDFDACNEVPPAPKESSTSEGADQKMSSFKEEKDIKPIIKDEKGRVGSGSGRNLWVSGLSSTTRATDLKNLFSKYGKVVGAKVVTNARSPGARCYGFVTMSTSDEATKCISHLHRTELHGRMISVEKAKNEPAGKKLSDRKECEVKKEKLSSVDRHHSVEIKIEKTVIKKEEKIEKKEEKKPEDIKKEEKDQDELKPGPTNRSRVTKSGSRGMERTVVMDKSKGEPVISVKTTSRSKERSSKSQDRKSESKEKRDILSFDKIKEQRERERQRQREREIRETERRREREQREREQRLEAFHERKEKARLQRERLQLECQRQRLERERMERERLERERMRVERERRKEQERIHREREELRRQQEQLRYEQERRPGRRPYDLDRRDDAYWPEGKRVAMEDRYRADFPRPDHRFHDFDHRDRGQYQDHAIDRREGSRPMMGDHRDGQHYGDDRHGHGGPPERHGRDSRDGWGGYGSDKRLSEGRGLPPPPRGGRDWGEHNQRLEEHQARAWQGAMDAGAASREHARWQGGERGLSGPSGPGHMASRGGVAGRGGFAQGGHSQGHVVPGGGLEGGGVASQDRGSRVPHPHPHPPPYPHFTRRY
# UniProt Q96T51, sequence (Q96T51 whole entry, looked up): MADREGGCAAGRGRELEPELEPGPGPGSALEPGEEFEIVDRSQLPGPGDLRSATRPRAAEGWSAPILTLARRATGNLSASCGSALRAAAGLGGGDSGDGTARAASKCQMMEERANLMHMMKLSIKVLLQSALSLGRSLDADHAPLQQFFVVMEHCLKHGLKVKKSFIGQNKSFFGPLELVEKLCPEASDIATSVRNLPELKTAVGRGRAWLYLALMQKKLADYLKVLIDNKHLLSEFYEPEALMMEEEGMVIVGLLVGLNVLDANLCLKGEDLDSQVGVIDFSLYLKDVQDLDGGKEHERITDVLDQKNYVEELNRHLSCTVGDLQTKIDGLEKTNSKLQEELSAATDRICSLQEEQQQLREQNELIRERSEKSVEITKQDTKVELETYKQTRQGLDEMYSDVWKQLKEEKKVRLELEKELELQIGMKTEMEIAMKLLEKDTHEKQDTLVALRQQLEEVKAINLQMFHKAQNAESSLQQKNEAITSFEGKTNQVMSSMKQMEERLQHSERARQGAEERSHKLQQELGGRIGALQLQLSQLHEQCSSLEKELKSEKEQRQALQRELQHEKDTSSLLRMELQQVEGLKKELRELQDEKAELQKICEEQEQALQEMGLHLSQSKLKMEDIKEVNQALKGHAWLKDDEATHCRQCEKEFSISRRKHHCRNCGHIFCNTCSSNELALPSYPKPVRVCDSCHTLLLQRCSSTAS
Target,log2 fold change [1],log2 fold change [2],log2 fold change [3],log2 fold change [4],log2 fold change (Nexturastat A),log2 fold change (vemurafenib),log2 fold change [5],log2 fold change [6],log2 fold change (givinostat),log2 fold change (barasertib)
RBM26 isoform 2 (UniProt Q5T8P6),0.122,-0.088,0.033,0.116,-0.184,0.143,0.09,-0.014,0.097,0.079
SEC31A (UniProt O94979),-0.053,-0.052,0.015,0.019,0.102,0.054,0.064,-0.032,0.098,0.052
RCC1 isoform 2 (UniProt P18754),0.197,-0.129,0.073,0.055,-0.027,0.13,0.104,0.111,0.087,0.053
SLC12A9 (UniProt Q9BXP2),-0.007,0.056,-0.04,0.005,-0.008,0.017,-0.012,-0.059,-0.014,0.083
RPS4X (UniProt P62701),0.019,0,-0.027,-0.055,0.214,-0.106,-0.08,0.213,0.021,-0.101
RBM33 (UniProt Q96EV2),-0.024,-0.001,-0.014,0.014,0.021,-0.019,0.022,0.022,0.077,0.037
SETD3 (UniProt Q86TU7),-0.008,0.029,-0.01,0.046,-0.024,0.035,-0.01,0.034,-0.037,0.026
RBM4 (UniProt Q9BWF3),-0.041,-0.033,-0.061,-0.034,0.081,0.01,0.052,0.003,0.071,0.018
SAFB2 (UniProt Q14151),0.011,0.068,-0.024,0.011,0.203,-0.048,-0.038,0.097,-0.011,-0.029
RPS19 (UniProt P39019),0.008,0.007,-0.054,-0.009,0.121,-0.07,-0.066,-0.039,0.013,-0.083
RAB3GAP2 (UniProt Q9H2M9),-0.001,-0.018,0.017,-0.029,0.215,0.06,0.026,0.092,0.106,0.068
RALY (UniProt Q9UKM9),0.091,-0.021,-0.05,0.105,0.358,-0.056,0.187,0.005,0.209,-0.138
RUFY1 (UniProt Q96T51),0.013,-0.011,-0.022,-0.035,0.063,0.043,0.059,0.029,0.031,0.027
RARS2 (UniProt Q5T160),0.018,0.033,0.056,0.029,-0.027,0.019,0.05,-0.014,-0.037,0.017
RPA3 (UniProt P35244),0.076,-0.059,0.111,0.014,0.091,0.298 (active),0.053,-0.044,-0.109,0.066
RBM39 (UniProt Q14498),-0.035,0,-0.011,0.071,0.043,0.084,0.083,0.034,0.131,0.012
RUFY3 isoform 3 (UniProt Q7L099),-0.085,-0.068,0.016,0.038,–,-0.032,-0.011,-0.093,0.021,–
"SART3, A0A499FI31",0.015,-0.05,-0.014,0.04,-0.043,0.023,0.072,-0.013,0.012,0.022
RAB3IL1 (UniProt E9PK89),-0.069,-0.037,0,0.061,-0.111,-0.08,-0.053,–,0.278,-0.014
RBM48 isoform 2 (UniProt Q5RL73),-0.708 (active),-0.13,-0.009,-0.007,0.04,–,-0.011,–,-0.03,-0.069
RARS (UniProt P54136),0.005,0.006,-0.011,-0.048,0.325,-0.018,0.058,0.075,0.016,0.037
RAVER1 (UniProt E9PAU2),0.144,-0.075,-0.025,0.144,-0.046,-0.1,0.067,0.293,0.131,0.099
SIDT2 isoform 2 (UniProt Q8NBJ9),-0.021,0.019,-0.025,-0.367 (active),0.042,0.019,-0.033,0.017,0.038,-0.148
RRAGB (UniProt Q5VZM2),0.013,0.018,0.011,-0.01,-0.071,0.001,0.028,-0.023,-0.044,-0.004
RABGGTA (UniProt Q92696),0.019,0.04,-0.004,0.002,-0.084,0.003,0.005,-0.023,-0.024,0.017
RPRD1B (UniProt Q9NQG5),0.007,-0.021,-0.029,0.101,-0.054,0.05,0.07,-0.057,-0.064,0.007
RPS16 (UniProt P62249),0.028,-0.016,-0.087,-0.035,0.11,-0.073,-0.103,0.337,-0.046,-0.053
RAB33B (UniProt Q9H082),-0.028,-0.026,-0.028,-0.071,-0.004,-0.083,-0.038,-0.065,-0.012,0.031
RRP36 (UniProt Q96EU6),0.001,-0.168,-0.045,–,0.24,-0.117,0.002,0.136,0,-0.218
RDH13 (UniProt Q8NBN7),0.011,-0.082,0.045,0.078,-0.046,0.044,0.019,-0.01,-0.002,0.033
